# Measurements taken from paper PMC11024108.
# Key:
# [1] = molecular target: Septin-10 (UniProt Q9P0V9); experiment: cross-link between two proteins; cross-linking mass spectrometry
# [2] = molecular target: Septin-2 (UniProt Q15019); experiment: as above
# [3] = molecular target: Septin-8 (UniProt Q8CHH9); experiment: as above
# [4] = molecular target: Small ribosomal subunit protein mS40 (UniProt Q9Y676); experiment: as above
# [5] = molecular target: Sodium/potassium-transporting ATPase subunit alpha-1 (UniProt Q8VDN2); experiment: as above
# [6] = molecular target: Sodium/potassium-transporting ATPase subunit alpha-2 (UniProt Q6PIE5); experiment: as above
# [7] = molecular target: Spectrin alpha chain, non-erythrocytic 1 (UniProt P16546); experiment: as above
# [8] = molecular target: Splicing factor 3B subunit 2 (UniProt Q13435); experiment: as above
# Chain of Splicing factor 3B subunit 2 (Q13435 whole entry): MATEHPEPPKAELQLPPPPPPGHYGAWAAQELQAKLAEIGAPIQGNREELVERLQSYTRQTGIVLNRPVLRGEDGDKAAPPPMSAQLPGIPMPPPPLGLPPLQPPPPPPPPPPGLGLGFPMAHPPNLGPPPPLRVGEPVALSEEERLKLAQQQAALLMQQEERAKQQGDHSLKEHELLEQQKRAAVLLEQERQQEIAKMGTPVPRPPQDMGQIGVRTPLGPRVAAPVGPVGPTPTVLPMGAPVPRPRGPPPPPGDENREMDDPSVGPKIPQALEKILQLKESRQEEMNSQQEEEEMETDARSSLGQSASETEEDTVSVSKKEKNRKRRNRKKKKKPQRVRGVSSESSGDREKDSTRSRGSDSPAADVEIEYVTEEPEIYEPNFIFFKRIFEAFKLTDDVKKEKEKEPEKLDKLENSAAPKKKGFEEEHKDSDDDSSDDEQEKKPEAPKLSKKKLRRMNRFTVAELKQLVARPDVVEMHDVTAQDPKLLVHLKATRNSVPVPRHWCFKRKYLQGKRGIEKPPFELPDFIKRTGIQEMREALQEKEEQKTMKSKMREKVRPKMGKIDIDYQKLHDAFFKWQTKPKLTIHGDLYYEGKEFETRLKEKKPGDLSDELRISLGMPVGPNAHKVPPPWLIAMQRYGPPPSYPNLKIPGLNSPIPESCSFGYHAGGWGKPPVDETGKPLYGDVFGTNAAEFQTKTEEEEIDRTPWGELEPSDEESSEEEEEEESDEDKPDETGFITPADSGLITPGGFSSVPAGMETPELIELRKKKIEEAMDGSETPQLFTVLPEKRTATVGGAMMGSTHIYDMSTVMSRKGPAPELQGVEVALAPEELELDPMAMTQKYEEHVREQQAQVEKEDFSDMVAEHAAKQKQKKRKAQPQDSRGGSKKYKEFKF
# [9] = molecular target: Ras-related protein Rab-5C (UniProt P51148); experiment: cross-linking mass spectrometry
# [10] = molecular target: T-complex protein 1 subunit gamma (UniProt P49368); experiment: cross-linking mass spectrometry
# Chain of T-complex protein 1 subunit gamma (UniProt P49368) (P49368 whole entry, one chain of several): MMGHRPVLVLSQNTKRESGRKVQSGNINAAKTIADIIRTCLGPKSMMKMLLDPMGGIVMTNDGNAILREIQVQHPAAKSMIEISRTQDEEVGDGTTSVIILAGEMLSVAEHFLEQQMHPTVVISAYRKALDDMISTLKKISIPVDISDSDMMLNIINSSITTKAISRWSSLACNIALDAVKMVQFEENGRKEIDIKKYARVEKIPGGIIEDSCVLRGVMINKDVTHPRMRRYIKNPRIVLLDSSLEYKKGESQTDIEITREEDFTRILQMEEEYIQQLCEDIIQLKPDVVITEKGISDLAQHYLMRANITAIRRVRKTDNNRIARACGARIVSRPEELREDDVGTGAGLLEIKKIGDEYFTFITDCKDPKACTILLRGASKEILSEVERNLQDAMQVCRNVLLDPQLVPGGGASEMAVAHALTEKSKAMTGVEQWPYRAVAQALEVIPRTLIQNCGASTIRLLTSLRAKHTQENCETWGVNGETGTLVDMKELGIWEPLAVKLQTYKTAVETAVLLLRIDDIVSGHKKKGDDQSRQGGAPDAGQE
# [11] = molecular target: tRNA-splicing ligase complex subunit RTRAF (UniProt Q9Y224); experiment: cross-linking mass spectrometry
# [12] = molecular target: Succinate--CoA ligase [ADP-forming] subunit beta, mitochondrial (UniProt Q9P2R7); experiment: cross-link between two proteins; cross-linking mass spectrometry
# [13] = molecular target: Synapsin-2 (UniProt Q64332); experiment: as above
# [14] = molecular target: Vesicle-associated membrane protein 1 (UniProt Q62442); experiment: as above
# [15] = molecular target: Synapsin-3 (UniProt Q8JZP2); experiment: as above
# [16] = molecular target: Synaptic vesicle glycoprotein 2A (UniProt Q9JIS5); experiment: as above
# [17] = molecular target: Synaptopodin (UniProt Q8CC35); experiment: as above
# [18] = molecular target: Synaptotagmin-2 (UniProt P46097); experiment: as above
# [19] = molecular target: T-complex protein 1 subunit beta (UniProt P80314); experiment: as above
# Chain of T-complex protein 1 subunit beta (P80314 whole entry, one chain of several): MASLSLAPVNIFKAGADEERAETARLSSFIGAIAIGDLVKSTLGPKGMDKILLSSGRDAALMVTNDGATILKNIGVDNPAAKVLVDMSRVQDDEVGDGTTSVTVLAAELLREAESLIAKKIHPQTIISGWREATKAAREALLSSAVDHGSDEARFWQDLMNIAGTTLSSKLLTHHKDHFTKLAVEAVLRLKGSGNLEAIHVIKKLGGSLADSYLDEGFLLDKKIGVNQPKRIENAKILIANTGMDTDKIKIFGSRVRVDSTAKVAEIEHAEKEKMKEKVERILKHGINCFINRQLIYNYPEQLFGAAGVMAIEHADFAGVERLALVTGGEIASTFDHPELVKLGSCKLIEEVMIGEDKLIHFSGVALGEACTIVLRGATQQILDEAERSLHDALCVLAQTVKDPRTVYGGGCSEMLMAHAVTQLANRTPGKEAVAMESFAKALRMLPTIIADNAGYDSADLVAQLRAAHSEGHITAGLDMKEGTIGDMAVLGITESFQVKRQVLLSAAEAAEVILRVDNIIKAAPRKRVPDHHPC
# [20] = molecular target: T-complex protein 1 subunit delta (UniProt P80315); experiment: as above
# Chain of T-complex protein 1 subunit delta (P80315 whole entry, stated change not applied, one chain of several): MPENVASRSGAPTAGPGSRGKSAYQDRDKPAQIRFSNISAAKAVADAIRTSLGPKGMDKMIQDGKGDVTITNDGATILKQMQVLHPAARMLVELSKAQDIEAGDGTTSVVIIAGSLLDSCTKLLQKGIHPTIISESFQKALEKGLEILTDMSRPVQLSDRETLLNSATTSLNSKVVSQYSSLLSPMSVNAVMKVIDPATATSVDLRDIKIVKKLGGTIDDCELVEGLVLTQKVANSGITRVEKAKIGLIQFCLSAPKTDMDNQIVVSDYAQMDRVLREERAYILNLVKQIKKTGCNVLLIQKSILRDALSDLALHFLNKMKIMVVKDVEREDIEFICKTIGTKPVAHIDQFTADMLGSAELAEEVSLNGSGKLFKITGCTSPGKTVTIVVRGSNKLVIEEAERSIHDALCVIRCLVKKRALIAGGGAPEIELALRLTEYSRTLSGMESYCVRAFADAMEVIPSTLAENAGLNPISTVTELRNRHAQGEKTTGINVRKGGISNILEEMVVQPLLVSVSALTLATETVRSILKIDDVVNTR
# [21] = molecular target: T-complex protein 1 subunit epsilon (UniProt P80316); experiment: as above
# Chain of T-complex protein 1 subunit epsilon (P80316 whole entry, one chain of several): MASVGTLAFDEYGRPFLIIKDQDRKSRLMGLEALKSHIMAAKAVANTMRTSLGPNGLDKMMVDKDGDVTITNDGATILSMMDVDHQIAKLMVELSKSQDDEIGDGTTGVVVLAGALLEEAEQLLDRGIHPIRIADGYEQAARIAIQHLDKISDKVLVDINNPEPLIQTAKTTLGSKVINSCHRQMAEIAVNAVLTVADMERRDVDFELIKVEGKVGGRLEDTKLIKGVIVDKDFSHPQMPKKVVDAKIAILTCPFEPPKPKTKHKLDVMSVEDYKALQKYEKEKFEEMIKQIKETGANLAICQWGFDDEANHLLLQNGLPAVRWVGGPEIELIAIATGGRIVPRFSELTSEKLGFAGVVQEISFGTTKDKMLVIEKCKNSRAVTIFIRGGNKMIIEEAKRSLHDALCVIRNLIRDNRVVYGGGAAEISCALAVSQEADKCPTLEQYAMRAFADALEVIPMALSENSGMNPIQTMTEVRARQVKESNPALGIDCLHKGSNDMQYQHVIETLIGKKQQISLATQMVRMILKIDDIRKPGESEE
# [22] = molecular target: T-complex protein 1 subunit theta (UniProt P42932); experiment: as above
# [23] = molecular target: T-complex protein 1 subunit gamma (UniProt P80318); experiment: as above
# Chain of T-complex protein 1 subunit gamma (UniProt P80318) (P80318 whole entry, one chain of several): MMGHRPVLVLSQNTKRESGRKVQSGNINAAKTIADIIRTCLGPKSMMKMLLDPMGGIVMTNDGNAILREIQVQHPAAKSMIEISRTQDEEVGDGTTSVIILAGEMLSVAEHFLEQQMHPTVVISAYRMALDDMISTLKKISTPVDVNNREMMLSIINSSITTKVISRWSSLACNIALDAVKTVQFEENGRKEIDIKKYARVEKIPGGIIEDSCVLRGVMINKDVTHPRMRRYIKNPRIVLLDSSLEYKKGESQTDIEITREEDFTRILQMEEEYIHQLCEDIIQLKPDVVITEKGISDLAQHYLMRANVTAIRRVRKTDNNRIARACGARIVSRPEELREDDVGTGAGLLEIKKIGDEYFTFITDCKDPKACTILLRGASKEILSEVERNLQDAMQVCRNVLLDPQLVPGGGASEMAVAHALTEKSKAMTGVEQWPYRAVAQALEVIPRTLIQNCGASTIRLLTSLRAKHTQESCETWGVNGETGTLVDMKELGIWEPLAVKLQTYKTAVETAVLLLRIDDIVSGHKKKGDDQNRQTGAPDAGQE
# [24] = molecular target: T-complex protein 1 subunit zeta (UniProt P80317); experiment: as above
# [25] = molecular target: Talin-2 (UniProt Q71LX4); experiment: as above
# [26] = molecular target: Thioredoxin domain-containing protein 5 (UniProt Q8NBS9); experiment: as above
# [27] = molecular target: Transcriptional activator protein Pur-alpha (UniProt P42669); experiment: as above
# [28] = molecular target: Translation machinery-associated protein 7 (UniProt Q9Y2S6); experiment: as above
# Chain of Translation machinery-associated protein 7 (Q9Y2S6 whole entry, the tested form may be a part): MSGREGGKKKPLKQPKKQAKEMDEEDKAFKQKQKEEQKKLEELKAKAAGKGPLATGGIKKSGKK
# [29] = molecular target: Transmembrane emp24 domain-containing protein 5 (UniProt Q9Y3A6); experiment: as above
# [30] = molecular target: Trifunctional enzyme subunit alpha, mitochondrial (UniProt P40939); experiment: as above
# [31] = molecular target: Tubulin alpha-1A chain (UniProt P68369); experiment: as above
# [32] = molecular target: UDP-glucose:glycoprotein glucosyltransferase 1 (UniProt Q9NYU2); experiment: as above
# [33] = molecular target: Ubiquitin-like protein NEDD8 (UniProt Q15843); experiment: as above
# [34] = molecular target: V-type proton ATPase subunit C 1 (UniProt Q9Z1G3); experiment: as above
# [35] = molecular target: V-type proton ATPase subunit F (UniProt Q9D1K2); experiment: as above
# [36] = molecular target: V-type proton ATPase subunit D (UniProt P57746); experiment: as above
# [37] = molecular target: V-type proton ATPase subunit E 1 (UniProt P50518); experiment: as above
# Chain of V-type proton ATPase subunit E 1 (P50518 whole entry): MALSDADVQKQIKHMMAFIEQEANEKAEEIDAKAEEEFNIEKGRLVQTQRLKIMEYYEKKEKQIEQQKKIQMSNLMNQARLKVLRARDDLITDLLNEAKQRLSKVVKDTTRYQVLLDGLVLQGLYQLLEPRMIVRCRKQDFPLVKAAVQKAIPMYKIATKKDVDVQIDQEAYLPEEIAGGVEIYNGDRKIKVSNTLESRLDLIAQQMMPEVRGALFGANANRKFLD
# [38] = molecular target: V-type proton ATPase subunit G 1 (UniProt Q9CR51); experiment: as above
# [39] = molecular target: V-type proton ATPase subunit G 2 (UniProt Q9WTT4); experiment: as above
# [40] = molecular target: V-type proton ATPase subunit H (UniProt Q8BVE3); experiment: as above
# [41] = molecular target: Vesicle transport through interaction with t-SNAREs homolog 1B (UniProt Q9UEU0); experiment: as above
# [42] = molecular target: Vesicle-associated membrane protein-associated protein A (UniProt Q9WV55); experiment: as above
# [43] = molecular target: Vimentin (UniProt P08670); experiment: as above
# [44] = molecular target: tRNA-splicing ligase complex subunit RTRAF (UniProt Q9CQE8); experiment: as above
# Chain of tRNA-splicing ligase complex subunit RTRAF (UniProt Q9CQE8) (Q9CQE8 whole entry, one chain of several): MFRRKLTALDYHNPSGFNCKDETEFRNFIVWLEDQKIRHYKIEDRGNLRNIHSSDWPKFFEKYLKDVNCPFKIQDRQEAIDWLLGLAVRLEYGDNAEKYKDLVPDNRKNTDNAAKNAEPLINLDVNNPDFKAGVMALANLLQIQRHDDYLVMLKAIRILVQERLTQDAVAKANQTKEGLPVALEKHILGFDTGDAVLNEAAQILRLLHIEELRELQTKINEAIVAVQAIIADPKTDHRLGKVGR
# [45] = molecular target: Cytochrome c oxidase assembly factor 7 (UniProt Q96BR5); experiment: mass-spectrometry hit list; affinity purification or IP with mass spectrometry; cross-linking mass spectrometry
# Chain of T-complex protein 1 subunit alpha, P11983 (P11983 whole entry, one chain of several): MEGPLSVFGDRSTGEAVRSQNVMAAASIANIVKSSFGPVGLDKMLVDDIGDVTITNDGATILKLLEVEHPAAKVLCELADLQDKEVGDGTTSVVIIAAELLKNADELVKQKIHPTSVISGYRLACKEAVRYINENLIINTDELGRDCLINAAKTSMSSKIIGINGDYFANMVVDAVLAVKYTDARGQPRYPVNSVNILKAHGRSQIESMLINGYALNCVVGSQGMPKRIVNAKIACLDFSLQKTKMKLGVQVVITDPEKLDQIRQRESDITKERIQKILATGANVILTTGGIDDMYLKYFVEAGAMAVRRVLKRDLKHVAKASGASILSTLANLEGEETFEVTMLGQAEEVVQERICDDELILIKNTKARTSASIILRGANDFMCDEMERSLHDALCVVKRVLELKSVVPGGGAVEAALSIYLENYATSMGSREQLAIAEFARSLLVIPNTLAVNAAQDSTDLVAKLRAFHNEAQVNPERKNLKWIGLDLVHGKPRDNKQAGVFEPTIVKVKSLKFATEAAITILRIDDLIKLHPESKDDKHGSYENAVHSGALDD
# Chain of V-type proton ATPase subunit D, P57746 (P57746 whole entry): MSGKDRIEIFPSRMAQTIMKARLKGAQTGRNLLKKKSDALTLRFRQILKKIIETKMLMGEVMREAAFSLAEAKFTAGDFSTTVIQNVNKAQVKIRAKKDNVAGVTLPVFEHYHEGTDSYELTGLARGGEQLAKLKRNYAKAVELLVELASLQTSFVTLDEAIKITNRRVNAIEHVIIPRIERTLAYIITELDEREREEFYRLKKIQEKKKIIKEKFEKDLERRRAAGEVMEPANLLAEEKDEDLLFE
substance,measurement,setting,value
"Septin-2, Q15019",listed as a hit,[1],yes
"Septin-6, Q14141",listed as a hit,[2],yes
"Septin-11, Q8C1B7",listed as a hit,[3],yes
"Haloacid dehalogenase-like hydrolase domain-containing protein 3, Q9BSH5",listed as a hit,[4],yes
"FXYD domain-containing ion transport regulator 7, P59648",listed as a hit,[5],yes
"Excitatory amino acid transporter 1, P56564",listed as a hit,[6],yes
"Spectrin beta chain, erythrocytic, P15508",listed as a hit,[7],yes
"U2 small nuclear ribonucleoprotein B'', P08579",listed as a hit,[8],yes
"Ras-related protein Rab-5A, P20339",listed as a hit,[9],yes
"Programmed cell death protein 5, O14737",listed as a hit,[10],yes
"ATP-dependent RNA helicase DDX1, Q92499",listed as a hit,[11],yes
"Succinate--CoA ligase [ADP/GDP-forming] subunit alpha, mitochondrial, P53597",listed as a hit,[12],yes
"Synapsin-1, O88935",listed as a hit,[13],yes
same,listed as a hit,[14],yes
"Synapsin-2, Q64332",listed as a hit,[15],yes
"Synaptophysin, Q62277",listed as a hit,[16],yes
"Alpha-actinin-1, Q7TPR4",listed as a hit,[17],yes
"Synaptotagmin-1, P46096",listed as a hit,[18],yes
"T-complex protein 1 subunit eta, P80313",listed as a hit,[19],yes
"T-complex protein 1 subunit beta, P80314",listed as a hit,[20],yes
same,listed as a hit,[21],yes
"T-complex protein 1 subunit alpha, P11983",listed as a hit,[20],yes
same,listed as a hit,[22],yes
"T-complex protein 1 subunit delta, P80315",listed as a hit,[21],yes
"T-complex protein 1 subunit zeta, P80317",listed as a hit,[23],yes
"T-complex protein 1 subunit theta, P42932",listed as a hit,[24],yes
"Talin-1, P26039",listed as a hit,[25],yes
"Peroxiredoxin-4, Q13162",listed as a hit,[26],yes
"Transcriptional regulator protein Pur-beta, O35295",listed as a hit,[27],yes
"Nuclease EXOG, mitochondrial, Q9Y2C4",listed as a hit,[28],yes
"Transmembrane emp24 domain-containing protein 9, Q9BVK6",listed as a hit,[29],yes
"ADP/ATP translocase 3, P12236",listed as a hit,[30],yes
"Tubulin alpha-4A chain, P68368",listed as a hit,[31],yes
"Selenoprotein F, O60613",listed as a hit,[32],yes
"Cullin-2, Q13617",listed as a hit,[33],yes
"V-type proton ATPase subunit D, P57746",listed as a hit,[34],yes
same,listed as a hit,[35],yes
"V-type proton ATPase catalytic subunit A, P50516",listed as a hit,[36],yes
same,listed as a hit,[37],yes
"V-type proton ATPase subunit E 1, P50518",listed as a hit,[38],yes
same,listed as a hit,[39],yes
"V-type proton ATPase subunit B, brain isoform, P62814",listed as a hit,[40],yes
"Vesicle-associated membrane protein 7, P51809",listed as a hit,[41],yes
"Vesicle-associated membrane protein-associated protein B, Q9QY76",listed as a hit,[42],yes
"Neurofilament medium polypeptide, P07197",listed as a hit,[43],yes
"RNA-splicing ligase RTCB, Q99LF4",listed as a hit,[44],yes
"MICOS complex subunit MIC60, Q16891",listed as a hit,[45],yes
